Hit rate of the full screen: of about 350,000 compounds, about 31,000 (8.9%) were called active. About 15% were inconclusive and are not listed. The sample as a whole holds a higher share of actives than the screen did. A number with no mark means an inactive call. Calls follow the shape of the dose curve; as a rule, active = well fitted inhibition curve with a large enough effect; inconclusive = small, poorly fitted or top-dose-only effect; inactive = no such curve, though single readings can be large or run the other way.
The molecules below were run against Histone-lysine N-methyltransferase EHMT2 (Homo sapiens) (UniProt Q96KQ7) (assay: qHTS Assay for Inhibitors of Histone Lysine Methyltransferase G9a). Settings: G9a H3K9 monomethylation, AlphaScreen, 2 h; series mostly up to 59 µM; activity, negative = inhibition: at the top concentration.
In short: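 Enzyme 20 nM + cpd, 15 min RT; add b-H3K9 pep 500 nM / SAM 20 uM; 2 h RT; anti-H3K9me1 Ab 0.5 ug/mL + SA donor / anti-rabbit acceptor beads 20 ug/mL each, 10 min; AlphaScreen read.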
% is scaled to controls: 0 for no effect and ±100 for the full control effect; potency is read from the fitted curve at half-maximal effect.
Also: nearly all actives have a fitted effect of over 75% in size.

Sequence of Histone-lysine N-methyltransferase EHMT2 (Homo sapiens) (Q96KQ7 913-1193 limits assumed): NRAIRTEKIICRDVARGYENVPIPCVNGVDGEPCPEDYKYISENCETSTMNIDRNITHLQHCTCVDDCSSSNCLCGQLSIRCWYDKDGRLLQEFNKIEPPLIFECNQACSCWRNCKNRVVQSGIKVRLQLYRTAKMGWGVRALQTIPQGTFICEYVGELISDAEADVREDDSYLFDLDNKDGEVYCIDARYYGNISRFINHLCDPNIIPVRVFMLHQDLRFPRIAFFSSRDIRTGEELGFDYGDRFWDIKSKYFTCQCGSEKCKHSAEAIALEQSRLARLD

| Structure (SMILES) | activity, negative = inhibition | Potency |
| --- | --- | --- |
| O=C(Nc1ccc(-c2nc3cc(NC(=O)c4ccccc4Cl)ccc3o2)cc1)c1ccccc1Cl | 1.33% | – |
| Cc1ccc(OC(=O)CCC(=O)Nc2ccc(Br)cc2)cc1 | 4.61% | – |
| Cc1cccc(N2C(=O)C3C(c4ccccc4)OC4(C(=O)c5ccccc5C4=O)C3C2=O)c1 (configuration not stated) | -13.5% | – |
| COc1cc(OC)c(N(C)C(=O)c2cc3c(=O)oc4ccccc4c3s2)cc1Cl | 3.37% | – |
| COc1cc2c(cc1OC)C(COc1ccc(F)cc1)N(C(=O)c1ccccc1F)CC2 (configuration not stated) | -0.587% | – |
| CCn1c(C(=O)Nc2cc(Cl)ccc2C)cc2sc(Cl)cc21 | 5.25% | – |
| CCOc1ccc(NC(=O)CC2C(=O)N(c3cccc(OC)c3)C(=O)N2C2CCCCC2)cc1 (configuration not stated) | -36.5% | – |
| CCc1ccc(S(=O)(=O)Nc2cc3c(C(=O)OCc4ccccc4)c(C)oc3c3ccccc23)cc1 | -32.7% | – |
| CCCCN1C(=O)c2[nH]nc(-c3ccccc3O)c2C1c1cccc(OCc2ccccc2)c1 (configuration not stated) | -0.0883% | – |
| CCOC(=O)c1sc(NC(=O)c2ccncc2)nc1C | 16.5% | – |
| Cc1ccccc1CN1CCN(CC(=O)NCc2ccccn2)C1=O | 5.93% | – |
| Cc1ccc(-c2nn(-c3ccccc3)cc2/C=C2\SC(=S)N(CCCCCC(=O)O)C2=O)o1 | – | 3.98 µM (active) |
| Cc1cc2c(cc3c(SCc4cccc(Cl)c4)nnc(C)n32)o1 | – | 7.08 µM (active) |
| CCN(CC(=O)Nc1ccc(S(=O)(=O)N2CCCC2)cc1)CC(=O)Nc1cccc(OC)c1 | – | 31.6 µM (active) |
| CN(Cc1ccccc1)C(=O)c1cn(C)c2ccc(S(=O)(=O)N3CCCCC3)cc2c1=O | -1.71% | – |
| Cc1ccc(CNC(=O)c2cc(-c3ccccc3C)n(CC3CC(c4cccc([N+](=O)[O-])c4)=NO3)n2)cc1 (configuration not stated) | -36.4% [at 2.33 µM] | – |
| O=C(Cn1nc(C(F)(F)F)c2c1CCCC2)Nc1ccc(Cl)cc1 | 2.55% | – |
| c1nnc2c3c4c(sc3ncn12)CCC4 | -3.04% | – |
| Cc1ccc(Cc2nc3ccccc3nc2SCC(=O)Nc2cccc(C(F)(F)F)c2)cc1 | -0.77% | – |
| Cc1ccc(/C([O-])=C(/C(=S)NCc2ccco2)[n+]2ccccc2)cc1[N+](=O)[O-] | – | 39.8 µM (active) |
| O=C(O)CSCc1nc2ccccc2s1 | -10.2% | – |
| Cc1ccc(-c2nc(CS(=O)CC(=O)NC3CCCC3)c(C)o2)cc1 (configuration not stated) | – | 70.8 µM (active) |
| CCOc1ccccc1/C=c1\sc2nc(-c3ccco3)nn2c1=O | – | 35.5 µM (active) |
| Cc1ccc(S(=O)(=O)N2CCCCC2)cc1C(=O)N(C)CC(=O)Nc1cccc(F)c1 | -21.7% [at 102 µM] | – |
| Cc1ccc(NC(=O)Cc2nc(COC(=O)C(C)NS(=O)(=O)c3ccc(C)cc3)cs2)cc1 (configuration not stated) | -6.75% [at 12.7 µM] | – |
| CC(=O)Nc1ccc(S(=O)(=O)N2CCCC2C(=O)O)cc1 (configuration not stated) | 20.3% | – |
| O=C(CSC1=NS(=O)(=O)c2cc(F)ccc2N1)Nc1ccccc1F | -42.2% [at 102 µM] | – |
